Measurements reported in PubChem BioAssay AID1159580 (chemical genetic matrix, 2015).
Screen size: about 5,500 compounds; about 2,000 (36%) were called active. Not shown: some 18% with an inconclusive outcome. No stated cut-off is given here; in the data, active means normalized growth mostly below about 0.91 (no sharp cut-off); inconclusive means no clear call, values can overlap the other calls; inactive means mostly above about 0.92. This is one part of the list.

Test: chemical genetic growth profiling, strain panel (AID 1159580);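 further: tested at 20 µM; growth read once vehicle control cultures reached saturation at 30 °C; 1 = growth at the plate median or of vehicle wells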
Settings: growth OD
[1] = S. cerevisiae deletion strains, locus YAL040C, strain CLN3, stronger effect = lower value
[2] = S. cerevisiae deletion strains, locus YCL061C, strain MRC1 (second series), stronger effect = lower value
[3] = S. cerevisiae deletion strains, locus YDR150W, strain NUM1, stronger effect = lower value
[4] = S. cerevisiae deletion strains, locus YDR363W, strain ESC2, stronger effect = lower value
[5] = S. cerevisiae deletion strains, locus YER002W, strain NOP16, stronger effect = lower value
[6] = S. cerevisiae deletion strains, locus YGR078C, strain PAC10, stronger effect = lower value
[7] = S. cerevisiae deletion strains, locus YMR263W, strain SAP30, stronger effect = lower value
[8] = S. cerevisiae deletion strains, locus YMR307W, strain GAS1, stronger effect = lower value
[9] = S. cerevisiae deletion strains, locus YNL128W, strain TEP1, stronger effect = lower value
[10] = S. cerevisiae deletion strains, locus YNL175C, strain NOP13, stronger effect = lower value
[11] = S. cerevisiae deletion strains, locus YNL197C, strain WHI3, stronger effect = lower value
[12] = S. cerevisiae deletion strains, locus YNL224C, strain SQS1, stronger effect = lower value
[13] = S. cerevisiae deletion strains, locus YOR083W, strain WHI5 (second series), stronger effect = lower value
[14] = S. cerevisiae deletion strains, locus YNL153C, strain GIM3, stronger effect = lower value
[15] = S. cerevisiae deletion strains, locus YNL322C, strain KRE1, stronger effect = lower value
[16] = S. cerevisiae deletion strains, locus YPL241C, strain CIN2, stronger effect = lower value
[17] = S. cerevisiae deletion strains, locus YBR229C, strain ROT2, stronger effect = lower value
[18] = S. cerevisiae deletion strains, locus YDL101C, strain DUN1, stronger effect = lower value
[19] = S. cerevisiae deletion strains, locus YHR030C, strain SLT2, stronger effect = lower value
[20] = S. cerevisiae deletion strains, locus YLR039C, strain RIC1, stronger effect = lower value
[21] = S. cerevisiae deletion strains, locus YAL013W, strain DEP1, stronger effect = lower value
[22] = S. cerevisiae deletion strains, locus YCL061C, strain MRC1, stronger effect = lower value
[23] = S. cerevisiae deletion strains, locus YEL061C, strain CIN8, stronger effect = lower value
[24] = S. cerevisiae deletion strains, locus YHR087W, strain rtc3, stronger effect = lower value
[25] = S. cerevisiae deletion strains, locus YJL187C, strain SWE1, stronger effect = lower value
[26] = S. cerevisiae deletion strains, locus YJR043C, strain POL32, stronger effect = lower value
[27] = S. cerevisiae deletion strains, locus YJR075W, strain HOC1, stronger effect = lower value
[28] = S. cerevisiae deletion strains, locus YKL190W, strain CNB1, stronger effect = lower value
[29] = S. cerevisiae deletion strains, locus YLR058C, strain SHM2 (second series), stronger effect = lower value
[30] = S. cerevisiae deletion strains, locus YLR085C, strain ARP6, stronger effect = lower value
[31] = S. cerevisiae deletion strains, locus YLR262C, strain YPT6, stronger effect = lower value
[32] = S. cerevisiae deletion strains, locus YML094W, strain GIM5, stronger effect = lower value
[33] = S. cerevisiae deletion strains, locus YMR219W, strain ESC1, stronger effect = lower value
[34] = S. cerevisiae deletion strains, locus YNL298W, strain CLA4 (second series), stronger effect = lower value
[35] = S. cerevisiae deletion strains, locus YNR030W, strain Alg12, stronger effect = lower value
[36] = S. cerevisiae deletion strains, locus YOL006C, strain TOP1, stronger effect = lower value
[37] = S. cerevisiae deletion strains, locus YPL055C, strain LGE1, stronger effect = lower value
[38] = S. cerevisiae deletion strains, locus YPR135W, strain CTF4, stronger effect = lower value
[39] = S. cerevisiae strains, strain wild type, stronger effect = lower value

Measured: normalized growth

C/C=C(/C)C(=O)O[C@H]1C(C)=C2[C@H]([C@@H]1OC(=O)CCCCCCC)[C@@](C)(OC(C)=O)C[C@H](OC(=O)CCC)[C@@]1(O)[C@H]2OC(=O)[C@@]1(C)O
inactive: [1] 1 | [2] 0.995 | [3] 1.01 | [4] 1.02 | [5] 1.01 | [6] 0.995 | S. cerevisiae deletion strains, locus YGR229C, strain SMI1, stronger effect = lower value 1.05 | [7] 0.995 | [8] 0.968 | [9] 1.03 | [10] 1.02 | [11] 0.984 | [12] 0.988 | [13] 1

CCCCCC(CC(=O)NO)C(=O)NC(C(=O)N1CCCC1CO)C(C)C (stereo not drawn)
inactive: [1] 0.97 | [2] 0.995 | [4] 1.06 | [5] 0.971 | [6] 0.976 | [14] 0.976 | [10] 0.96 | [11] 0.987 | [12] 1.01 | [15] 1.01 | [13] 0.964 | [16] 0.97

COC(=O)C[C@H]1C(C)(C)C(OC(C)=O)[C@]2(O)C=C3C4CC(=O)O[C@@H](c5ccoc5)[C@]4(C)CCC3[C@@]1(C)C2=O (stereo partly drawn)
inactive: S. cerevisiae deletion strains, locus YBR021W, strain FUR4, stronger effect = lower value 0.996 | [17] 1 | S. cerevisiae deletion strains, locus YCL029C, strain bik1, stronger effect = lower value 1.01 | S. cerevisiae deletion strains, locus YDL035C, strain GPR1, stronger effect = lower value 1 | S. cerevisiae deletion strains, locus YDL074C, strain BRE1, stronger effect = lower value 1 | [18] 1.01 | S. cerevisiae deletion strains, locus YDL134C, strain PPH21, stronger effect = lower value 1.02 | S. cerevisiae deletion strains, locus YDL185W, strain tfp1, stronger effect = lower value 1.02 | S. cerevisiae deletion strains, locus YDL192W, strain arf1, stronger effect = lower value 1 | S. cerevisiae deletion strains, locus YDR101C, strain arx1, stronger effect = lower value 1.01 | S. cerevisiae deletion strains, locus YDR162C, strain NBP2, stronger effect = lower value 1.01 | S. cerevisiae deletion strains, locus YDR318W, strain mcm21, stronger effect = lower value 1.01 | S. cerevisiae deletion strains, locus YDR388W, stronger effect = lower value 1 | S. cerevisiae deletion strains, locus YDR502C, strain sam2, stronger effect = lower value 1.02 | S. cerevisiae deletion strains, locus YER110C, stronger effect = lower value 1 | S. cerevisiae deletion strains, locus YER155C, strain BEM2, stronger effect = lower value 1 | S. cerevisiae deletion strains, locus YER167W, strain BCK2, stronger effect = lower value 1.01 | S. cerevisiae deletion strains, locus YGL078C, strain dbp3, stronger effect = lower value 1.02 | S. cerevisiae deletion strains, locus YGL086W, strain mad1, stronger effect = lower value 1 | S. cerevisiae deletion strains, locus YGL248W, strain PDE1, stronger effect = lower value 1 | S. cerevisiae deletion strains, locus YGR135W, strain pre9, stronger effect = lower value 1.02 | S. cerevisiae deletion strains, locus YGR252W, strain gcn5, stronger effect = lower value 0.975 | [19] 1.01 | S. cerevisiae deletion strains, locus YHR079C, strain IRE1 (second series), stronger effect = lower value 1.02 | S. cerevisiae deletion strains, locus YHR094C, strain hxt1, stronger effect = lower value 1.01 | S. cerevisiae deletion strains, locus YHR129C, strain ARP1, stronger effect = lower value 1 | S. cerevisiae deletion strains, locus YHR200W, strain rpn10, stronger effect = lower value 1.01 | S. cerevisiae deletion strains, locus YIL066C, strain RNR3, stronger effect = lower value 0.997 | S. cerevisiae deletion strains, locus YIL073C, strain SPO22, stronger effect = lower value 1.06 | S. cerevisiae deletion strains, locus YIL125W, strain kgd1, stronger effect = lower value 1.01 | S. cerevisiae deletion strains, locus YIR030C, strain dcg1, stronger effect = lower value 1 | S. cerevisiae deletion strains, locus YJL095W, strain BCK1, stronger effect = lower value 1.03 | S. cerevisiae deletion strains, locus YJL134W, strain LCB3, stronger effect = lower value 1 | S. cerevisiae deletion strains, locus YJL168C, strain set2, stronger effect = lower value 1.01 | S. cerevisiae deletion strains, locus YJL187C, strain SWE1 (second series), stronger effect = lower value 1.02 | S. cerevisiae deletion strains, locus YKL009W, strain mrt4, stronger effect = lower value 0.992 | S. cerevisiae deletion strains, locus YKL068W, stronger effect = lower value 1.01 | S. cerevisiae deletion strains, locus YKL085W, strain MDH1 (second series), stronger effect = lower value 1.01 | S. cerevisiae deletion strains, locus YKL085W, strain MDH1, stronger effect = lower value 1.01 | S. cerevisiae deletion strains, locus YKR001C, strain vps1, stronger effect = lower value 1.01 | [20] 1.02 | S. cerevisiae deletion strains, locus YLR058C, strain SHM2, stronger effect = lower value 1 | S. cerevisiae deletion strains, locus YLR102C, strain apc9, stronger effect = lower value 1.01 | S. cerevisiae deletion strains, locus YLR268W, strain sec22, stronger effect = lower value 1.01 | S. cerevisiae deletion strains, locus YLR330W, strain CHS5, stronger effect = lower value 1.01 | S. cerevisiae deletion strains, locus YLR371W, strain rom2, stronger effect = lower value 1.01 | S. cerevisiae deletion strains, locus YLR418C, strain cdc73, stronger effect = lower value 1.03 | S. cerevisiae deletion strains, locus YML016C, strain PPZ1, stronger effect = lower value 0.999 | S. cerevisiae deletion strains, locus YML032C, strain rad52, stronger effect = lower value 1.01 | S. cerevisiae deletion strains, locus YML124C, strain tub3, stronger effect = lower value 1.01 | S. cerevisiae deletion strains, locus YMR078C, strain ctf18, stronger effect = lower value 1.01 | S. cerevisiae deletion strains, locus YMR223W, strain ubp8, stronger effect = lower value 1.01 | [8] 1.04 | S. cerevisiae deletion strains, locus YNL067W, strain RPL9B, stronger effect = lower value 1.02 | [14] 1.02 | S. cerevisiae deletion strains, locus YNL233W, strain BNI4, stronger effect = lower value 1.02 | S. cerevisiae deletion strains, locus YNL250W, strain rad50, stronger effect = lower value 1.01 | S. cerevisiae deletion strains, locus YNL271C, strain bni1, stronger effect = lower value 1.01 | S. cerevisiae deletion strains, locus YNL298W, strain CLA4, stronger effect = lower value 1 | S. cerevisiae deletion strains, locus YNL307C, strain MCK1, stronger effect = lower value 1.01 | S. cerevisiae deletion strains, locus YNR052C, strain pop2, stronger effect = lower value 1.01 | S. cerevisiae deletion strains, locus YOL012C, strain htz1 0.877 | S. cerevisiae deletion strains, locus YOL147C, strain pex11, stronger effect = lower value 1.01 | S. cerevisiae deletion strains, locus YOR061W, strain CKA2, stronger effect = lower value 0.997 | S. cerevisiae deletion strains, locus YOR069W, strain VPS5, stronger effect = lower value 1 | S. cerevisiae deletion strains, locus YOR136W, strain idh2, stronger effect = lower value 1.02 | S. cerevisiae deletion strains, locus YOR144C, strain elg1, stronger effect = lower value 1 | S. cerevisiae deletion strains, locus YOR184W, strain ser1, stronger effect = lower value 0.999 | S. cerevisiae deletion strains, locus YOR316C, strain cot1, stronger effect = lower value 1.01 | S. cerevisiae deletion strains, locus YPR119W, strain clb2, stronger effect = lower value 1.02 | S. cerevisiae deletion strains, locus YPR141C, strain kar3, stronger effect = lower value 1.01 | S. cerevisiae deletion strains, locus YPR163C, strain tif3, stronger effect = lower value 1.01 | S. cerevisiae deletion strains, locus YPR167C, strain met16, stronger effect = lower value 1.01 | S. cerevisiae deletion strains, strain wtn01, stronger effect = lower value 0.991

COc1ccccc1N1CCN(S(=O)(=O)c2ccc(C(F)(F)F)cc2)CC1
inactive: [21] 1 | [17] 0.99 | [22] 0.985 | [18] 1.01 | [3] 0.989 | [23] 1.02 | [6] 1 | [19] 1.09 | [24] 1.03 | [25] 0.985 | [26] 0.998 | [27] 0.99 | [28] 0.965 | [20] 0.952 | [29] 0.987 | [30] 0.927 | [31] 0.962 | [32] 0.995 | [33] 0.989 | [7] 0.977 | [8] 1.04 | [14] 1 | [34] 1.01 | [15] 0.99 | [35] 1 | [36] 1.03 | [37] 0.988 | [16] 0.888 | [38] 0.983 | [39] 0.976

Cc1oc(-c2ccccc2)cc1C(=O)N1CCN(c2ccc(C(F)(F)F)cn2)CC1
active: [21] 0.86 | [19] 0.433 | [30] 0.663 | [34] 0.826 | [35] 0.823 | [37] 0.709 | [38] 0.497
inactive: [17] 0.961 | [22] 0.984 | [18] 1 | [3] 0.858 | [23] 0.947 | [6] 0.963 | [24] 0.935 | [25] 0.988 | [26] 0.98 | [27] 0.964 | [20] 0.876 | [29] 0.977 | [31] 0.941 | [32] 0.875 | [33] 0.975 | [7] 0.919 | [8] 0.762 | [14] 0.978 | [15] 0.984 | [36] 0.795 | [39] 0.957

O=S(=O)(c1ccc(Cl)c(Cl)c1)N1CCN(c2ccc(C(F)(F)F)cn2)CC1
inactive: [21] 1 | [17] 1.01 | [22] 1.05 | [18] 1.05 | [3] 1.02 | [23] 0.998 | [6] 1.05 | [19] 1.09 | [24] 1.02 | [25] 1.03 | [26] 1.03 | [27] 1.06 | [28] 1.02 | [20] 1 | [29] 1.02 | [31] 1 | [32] 1.04 | [33] 1.01 | [7] 1.04 | [14] 1.04 | [34] 1.04 | [15] 1.01 | [35] 1.04 | [37] 1.07 | [16] 1.11 | [38] 0.99 | [39] 1.01
active: [30] 1.35 [resistant]

COC(=O)c1csc2c(C(F)(F)F)cc(N3CCN(S(=O)(=O)c4ccc(C)cc4)CC3)nc12
inactive: [21] 1.01 | [17] 1 | [18] 1 | [3] 1.05 | [23] 1.01 | [6] 1.02 | [19] 1.16 | [24] 1 | [25] 1 | [26] 1.04 | [27] 0.999 | [28] 1.01 | [20] 1.01 | [29] 1.01 | [30] 1 | [31] 1.13 | [32] 0.998 | [33] 0.995 | [7] 1.03 | [9] 1 | [34] 1.02 | [15] 1 | [35] 1.03 | [37] 0.993 | [16] 0.986 | [38] 1.11 | [39] 1.01
